{
  "source": "PubChem BioAssay (NCATS)",
  "note": "Inconclusive results are not listed. A number with no mark means an inactive call. Activity calls are given as the source filed them. Calls follow the shape of the dose curve; as a rule, active = well fitted inhibition curve with a large enough effect; inconclusive = small, poorly fitted or top-dose-only effect; inactive = no such curve, though single readings can be large or run the other way. % is scaled to controls: 0 for no effect and ±100 for the full control effect.",
  "data": [
    {"experiment": "Primary qHTS for inhibitors of nuclear receptor binding SET domain protein 2 (NSD2) in an RCH-ACV wild type WT cells (2C) (AID 1645877); also: nearly all actives have a fitted effect of over 70% in size", "conditions": "RCH-ACV NSD2 WT (2C) viability, CellTiter-Glo, 72 h; series mostly up to 44.9 µM; activity change, negative = cell killing: at the top concentration", "values": [
      {"smiles": "CC(=O)O[C@@H]1C(=O)C(C)=C(CCC(C)CC(=O)O)[C@@]2(C)CCCC(C)(C)C12", "note": "(some centres not stated)", "activity change, negative = cell killing": "-9.52%"},
      {"smiles": "CC1(C)CC[C@]2(C(=O)O)CC[C@]3(C)C(=CCC4[C@@]5(C)C(=O)C[C@H](O)[C@@](C)(CO)C5CC[C@]43C)[C@@H]2C1", "note": "(some centres not stated)", "outcome": "inactive [at 17.3 µM]"},
      {"smiles": "NC[C@@H]1O[C@@H](O[C@@H]2[C@@H](O[C@@H]3O[C@H](CO)[C@@H](O)[C@H]3O)[C@H](O)[C@@H](N)C[C@H]2N)[C@@H](N)[C@H](O)[C@H]1O", "outcome": "inactive [at 9.23 µM]"},
      {"smiles": "NC1(c2ccc(NC(=O)c3ccnc(-c4cc(C(=O)O)ccn4)c3)cc2)CC1", "activity change, negative = cell killing": "1.17%"},
      {"smiles": "CC(/C=C/C=C(\\C)C(=O)O[C@@H]1O[C@H](CO[C@@H]2O[C@H](CO)[C@@H](O)[C@H](O)[C@H]2O)[C@@H](O)[C@H](O)[C@H]1O)=C\\C=C\\C=C(C)\\C=C\\C=C(/C)C(=O)O[C@@H]1C[C@](O)(C(=O)O)C[C@@H](O)[C@H]1OC(=O)/C=C/c1ccc(O)c(O)c1", "activity change, negative = cell killing": "-16.8% [at 9.23 µM]"},
      {"smiles": "CC(C)(O)C1CCC2(C)CCCC(C)(O)C2C1", "note": "(configuration not stated)", "activity change, negative = cell killing": "-8%"},
      {"smiles": "C[C@@H]1O[C@@H](O[C@H]2[C@H](OC(=O)[C@]34CCC(C)(C)C[C@H]3C3=CCC5[C@@]6(C)C[C@@H](O)[C@@H](O)[C@@](C)(CO)C6[C@H](O)C[C@@]5(C)[C@]3(C)CC4)OC[C@H](O)[C@@H]2O)[C@H](O)[C@H](O)[C@H]1O[C@@H]1OC[C@@H](O)[C@H](O[C@H]2O[C@H](C)[C@@H](O)[C@H](O)[C@@H]2O)[C@H]1O", "note": "(some centres not stated)", "activity change, negative = cell killing": "-1.27% [at 9.23 µM]"}
    ]}
  ]
}
